# Source: PubChem BioAssay (EPA / NIEHS)
# Records with an inconclusive call do not appear. Activity calls are given as the source filed them. Rule for the calls: active = hit-call score of the fitted dose curve at least 0.9, where 1 is the maximum; inconclusive = response in the unintended direction; inactive = score below 0.9.
# Target: human Protein Tyrosine Phosphatase Non-receptor Type 9 (PTPN9), PTPN9 (gene 5780) (UniProt P43378)
# Assay: NVS_ENZ_hPTPN9: NovaScreen (NVS) Enzymatic Assay for human Protein Tyrosine Phosphatase Non-receptor Type 9 (PTPN9) (AID 2283209)
# Method: NVS_ENZ_hPTPN9 is a biochemical, single-readout assay that uses extracted gene-proteins from SF9 in a cell-free assay. Measurements were taken 1.33 hours after chemical dosing in a 384-well plate.NVS_ENZ_hPTPN9 is one of one assay component(s) measured or calculated from the NVS_ENZ_hPTPN9 assay. It is designed to make measurements of enzyme activity, a form of enzyme reporter, as detected with fluorescence intensity signals by Fluorescence and electrophoretic mobility shift technology.Data from the assay component NVS_ENZ_hPTPN9 was analyzed into 1 assay endpoint. This assay endpoint, NVS_ENZ_hPTPN9, was analyzed in the positive analysis fitting direction relative to DMSO as the negative control and baseline of activity. Using a type of enzyme reporter, loss-of-signal activity can be used to understand changes in the enzymatic activity as they relate to the gene PTPN9. Furthermore, this assay endpoint can be referred to as a primary readout, because this assay has produced multiple assay endpoints where this one serves a enzymatic activity function. To generalize the intended target to other relatable targets, this assay endpoint is annotated to the phosphatase intended target family, where the subfamily is non-receptor tyrosine phosphatase.
# Binding assays used specific radioligands (tritiated, iodinated) with non-radioactive competitive displacement ligands in agonist or antagonist protocols (as indicated) and various reference compounds and inhibitors to titrate specific binding to receptors and transporters. Most enzyme assays (CYPs, kinases, phosphatases, proteases, HDACs) used recombinant protein and specific substrates (fluorescence mostly, some colorimetric and radioactive) and inhibitors, followed by a biochemical separation of substrate and product. All assays for the biochemical HTS were initially run in duplicate at a single concentration (10 uM for CYP450 assays and 25 uM for all others). Assay-chemical combinations meeting a pre-defined threshold (e.g., 30% inhibition and other criteria defined below) were then run in singleton concentration-response format with maximum concentration of 20 uM for CYPs and 50 uM for all others. Each assay was run with positive and negative controls, and concurrent controls on every plate. The follow-up (secondary) screen tested active chemical-pairs in concentration series, as well as a few additional assays not tested in the primary screen, some selected negative inactives, and several cases re-run in the concentration series for confirmatory purposes.
# Sequence of human Protein Tyrosine Phosphatase Non-receptor Type 9 (PTPN9), PTPN9 (gene 5780) (P43378 whole entry, looked up): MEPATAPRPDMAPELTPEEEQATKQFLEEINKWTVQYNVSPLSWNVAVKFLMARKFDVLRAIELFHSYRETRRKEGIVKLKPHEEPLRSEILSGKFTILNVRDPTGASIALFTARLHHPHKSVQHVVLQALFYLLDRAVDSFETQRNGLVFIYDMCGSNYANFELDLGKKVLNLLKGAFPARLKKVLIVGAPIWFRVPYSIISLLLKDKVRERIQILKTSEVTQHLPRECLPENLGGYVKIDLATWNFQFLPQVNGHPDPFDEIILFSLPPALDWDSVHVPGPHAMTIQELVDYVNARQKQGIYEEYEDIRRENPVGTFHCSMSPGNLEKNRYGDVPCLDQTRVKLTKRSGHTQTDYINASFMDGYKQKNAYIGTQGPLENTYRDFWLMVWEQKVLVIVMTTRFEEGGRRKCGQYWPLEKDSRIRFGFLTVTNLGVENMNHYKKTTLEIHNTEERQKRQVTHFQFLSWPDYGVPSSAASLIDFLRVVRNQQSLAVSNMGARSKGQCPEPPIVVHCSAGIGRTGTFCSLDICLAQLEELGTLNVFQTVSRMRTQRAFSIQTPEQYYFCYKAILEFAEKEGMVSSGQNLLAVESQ
Compound,outcome,AC50
NS(=O)(=O)c1cc2c(cc1Cl)NCNS2(=O)=O,inactive,–
CCCCCCCCCCC,inactive,–
O=[N+]([O-])C(CO)(CO)CO,–,38.4 µM (active)
Cc1ccc2ncccc2c1,inactive,–
O=C(OCCCCCOC(=O)c1ccccc1)c1ccccc1,inactive,–
Oc1ccc2ccccc2c1N=Nc1ccccc1,–,25 µM (active)
O=C(O)CCCCC(=O)O,inactive,–
CCc1c(C(=O)NN2CCCCC2)nn(-c2ccc(Cl)cc2Cl)c1-c1ccc(Br)cc1,inactive,–
CCOC(=O)C(C)(C)Oc1ccc(Cl)cc1,inactive,–
Nc1ccccc1N,–,9.86 µM (active)
